PubChem BioAssay (Tox21)
Where “and” joins values, the source holds several entries; their conditions need not be identical. Identical values can stand only once. Results filed as inconclusive are left out. Calls of active or inactive are those of the source. Unless noted, calls come from the whole dose curve.

Experiments:
[1] = Nuclear factor erythroid 2-related factor 2/antioxidant responsive element (Nrf2/ARE) small molecule agonists: qHTS cell viability counter screen in human keratinocytes (AID 1919968; active = well fitted curve in the direction sought with a large enough effect in the repeat runs; an effect the other way counts as inactive or inconclusive; note: nearly all actives have a fitted effect of over 55% in size; note: potency is the fitted concentration of half-maximal effect)
Summary of the method: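 Stably transfected HaCaT (KeratinoSens), 1,500/well. Test agents in DMSO were applied for 23 h, 37 C/5% CO2. CellTiter-Fluor was incubated 1 h before the fluorescence read.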

[2] = Nuclear factor erythroid 2-related factor 2/antioxidant responsive element (Nrf2/ARE) small molecule agonists: luciferase reporter gene qHTS assay in human keratinocytes (AID 1919969); note: nearly all actives have a fitted effect of over 35% in size; note: potency is the fitted concentration of half-maximal effect
[3] = target: KiSS-1 receptor (Homo sapiens) (UniProt Q969F8); assay: Human kisspeptin (KISS1R) small molecule agonists, calcium flux assay in KISS1R-HEK293 cells (AID 1920064; active = well fitted curve in the direction sought with a large enough effect in the repeat runs; an effect the other way counts as inactive or inconclusive)
KiSS-1 receptor (Homo sapiens), sequence (Q969F8 whole entry, looked up): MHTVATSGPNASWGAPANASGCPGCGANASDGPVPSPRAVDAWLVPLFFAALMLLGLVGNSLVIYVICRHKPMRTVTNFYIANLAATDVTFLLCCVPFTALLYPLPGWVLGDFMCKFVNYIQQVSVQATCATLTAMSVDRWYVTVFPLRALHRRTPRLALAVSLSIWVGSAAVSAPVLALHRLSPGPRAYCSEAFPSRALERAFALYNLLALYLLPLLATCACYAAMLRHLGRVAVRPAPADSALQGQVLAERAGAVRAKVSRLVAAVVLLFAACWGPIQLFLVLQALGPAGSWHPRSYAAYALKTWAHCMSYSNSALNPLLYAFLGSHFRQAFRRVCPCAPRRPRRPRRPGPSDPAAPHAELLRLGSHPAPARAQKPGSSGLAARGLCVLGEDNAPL
Summary of the method: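 After overnight (18 h) culture at 37 C/5% CO2, human KISS1R-HEK293 cells received calcium dye for 1 h, then test compound; emission at 540 nm (excitation 480 nm) was tracked for 3 min.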

[4] = G protein-coupled receptor (GPCR) small molecule agonists, calcium flux assay: HEK293 wild type cell line counter screen (AID 1920065)
Summary of the method: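 Following 18 h incubation at 37 C/5% CO2, plates got calcium dye for 1 h; compounds, ATP or DMSO were then pinned in and fluorescence followed kinetically (480/540 nm).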

[5] = p53 small molecule agonists, cell-based qHTS assay with human liver microsomes: qHTS cell viability counter screen (AID 1963579); note: nearly all actives have a fitted effect of over 45% in size
Summary of the method: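 Cytotoxicity counter screen: p53RE-bla, 4,000 cells/well; 5 h settle, 37 C/5% CO2; cpd + HLM 0.5 mg/mL + NADPH 0.5 mg/mL (final); 16 h, 37 C; CellTiter-Glo, 30 min RT, luminescence.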

[6] = p53 small molecule agonists, cell-based qHTS assay with rat liver microsomes: qHTS cell viability counter screen (AID 1963580); note: nearly all actives have a fitted effect of over 45% in size
Summary of the method: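 Cytotoxicity counter screen: intracellular ATP read by CellTiter-Glo luminescence in the p53 reporter wells. HCT-116 p53RE-bla cells were treated for 16 h at 37 C alongside rat liver microsomes and NADPH, each 0.5 mg/mL final.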

[7] = p53 small molecule agonists, cell-based qHTS assay: qHTS cell viability counter screen (AID 1963581); note: nearly all actives have a fitted effect of over 45% in size
Summary of the method: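 qHTS counter screen: 16 h compound exposure at 37 C of p53RE-bla HCT-116 cells (4,000 per well, seeded 5 h prior), cell viability by ATP luminescence.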

[8] = target: 5-hydroxytryptamine receptor 2A (Homo sapiens) (UniProt P28223); assay: 5-hydroxytryptamine receptor 2A (HTR2A) small molecule antagonists, cell-based qHTS assay (AID 1963586); note: nearly all actives have a fitted effect of over 45% in size
5-hydroxytryptamine receptor 2A (Homo sapiens), sequence (P28223 whole entry, looked up): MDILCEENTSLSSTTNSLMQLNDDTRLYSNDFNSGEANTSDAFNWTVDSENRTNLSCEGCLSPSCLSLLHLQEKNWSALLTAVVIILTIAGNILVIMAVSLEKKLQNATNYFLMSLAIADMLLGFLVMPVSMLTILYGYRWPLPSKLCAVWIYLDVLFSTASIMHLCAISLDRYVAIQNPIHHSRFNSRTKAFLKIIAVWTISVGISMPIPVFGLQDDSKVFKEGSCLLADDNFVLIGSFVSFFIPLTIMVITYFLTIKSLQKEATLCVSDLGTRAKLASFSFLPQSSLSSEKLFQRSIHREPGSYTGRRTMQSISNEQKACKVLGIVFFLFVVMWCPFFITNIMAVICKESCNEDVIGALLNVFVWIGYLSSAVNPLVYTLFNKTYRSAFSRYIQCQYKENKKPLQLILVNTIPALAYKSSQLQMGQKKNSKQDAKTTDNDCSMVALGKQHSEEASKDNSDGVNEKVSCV
Summary of the method: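 CHO cells stably expressing human HTR2A were plated for 18 h at 37 C, then loaded with calcium dye for 1 h. Compounds were preincubated 5 min at room temperature before DOI (4 nM solution) was added. Kinetic fluorescence was read for 3 min.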

[9] = target: Muscarinic acetylcholine receptor M1 (Homo sapiens) (UniProt P11229); assay: Cholinergic receptor muscarinic 1 (CHRM1) small molecule antagonists, cell-based qHTS assay (AID 1963588); note: nearly all actives have a fitted effect of over 40% in size
Muscarinic acetylcholine receptor M1 (Homo sapiens), sequence (P11229 whole entry, looked up): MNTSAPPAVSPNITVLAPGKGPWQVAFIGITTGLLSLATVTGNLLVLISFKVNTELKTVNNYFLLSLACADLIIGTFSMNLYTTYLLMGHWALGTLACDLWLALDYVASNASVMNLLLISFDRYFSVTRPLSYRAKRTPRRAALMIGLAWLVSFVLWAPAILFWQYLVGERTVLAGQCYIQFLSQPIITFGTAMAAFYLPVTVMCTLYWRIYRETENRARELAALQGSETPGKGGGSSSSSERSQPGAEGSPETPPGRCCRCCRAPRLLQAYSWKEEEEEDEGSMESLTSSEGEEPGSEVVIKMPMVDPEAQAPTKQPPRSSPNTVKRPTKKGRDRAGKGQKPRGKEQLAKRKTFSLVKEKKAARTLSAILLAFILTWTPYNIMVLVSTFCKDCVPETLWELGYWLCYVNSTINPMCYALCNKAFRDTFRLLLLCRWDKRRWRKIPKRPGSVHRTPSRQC
Summary of the method: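 Compounds were tested at 15 concentrations in three independent runs. Dye-loaded CHRM1-CHO cells were exposed 5 min at room temperature before stimulation by acetylcholine added at 50nM. Intracellular calcium was read kinetically on FDSS for 3 min.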

[10] = target: Muscarinic acetylcholine receptor M1 (Homo sapiens) (UniProt P11229); assay: Cholinergic receptor muscarinic 1 (CHRM1) small molecule agonists, cell-based qHTS assay (AID 1963589); note: nearly all actives have a fitted effect of over 35% in size
Summary of the method: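 Kinetic fluorescence (1 s intervals) of calcium-sensitive dye in human M1 CHO cells after compound addition; cells pre-incubated 18 h at 37 C/5% CO2 and dye-loaded 1 h.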

[11] = cAMP Responsive Elements (CRE) small molecule agonists, cell-based qHTS assay (AID 1963590)
Summary of the method: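 Test agents in DMSO were incubated 3 h at 37 C/5% CO2 with CRE-bla HEK 293T cells seeded 18 h earlier; LiveBLAzer B/G FRET substrate was added and read after 2 h at room temperature.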

[12] = cAMP Responsive Elements (CRE) small molecule antagonists, cell-based qHTS assay (AID 1963591; active = well fitted inhibition curve with a large enough effect in the signal ratio in the repeat runs, not every such curve was filed as active; the % refers to the signal ratio)
Summary of the method: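 Reporter line CRE-bla HEK 293T in dialyzed-FBS DMEM; cells preincubated 18 h, treated 3 h with compound plus NKH477 (0.25 uM final); LiveBLAzer FRET, 2 h RT.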

[13] = target: Beta-2 adrenergic receptor (Homo sapiens) (UniProt P07550); assay: Adrenergic beta2 receptor (ADRB2) small molecule antagonists, cell-based qHTS assay (AID 1963592); note: series mostly up to about 92 µM; nearly all actives have a fitted effect of over 50% in size
Beta-2 adrenergic receptor (Homo sapiens), sequence (P07550 whole entry, looked up): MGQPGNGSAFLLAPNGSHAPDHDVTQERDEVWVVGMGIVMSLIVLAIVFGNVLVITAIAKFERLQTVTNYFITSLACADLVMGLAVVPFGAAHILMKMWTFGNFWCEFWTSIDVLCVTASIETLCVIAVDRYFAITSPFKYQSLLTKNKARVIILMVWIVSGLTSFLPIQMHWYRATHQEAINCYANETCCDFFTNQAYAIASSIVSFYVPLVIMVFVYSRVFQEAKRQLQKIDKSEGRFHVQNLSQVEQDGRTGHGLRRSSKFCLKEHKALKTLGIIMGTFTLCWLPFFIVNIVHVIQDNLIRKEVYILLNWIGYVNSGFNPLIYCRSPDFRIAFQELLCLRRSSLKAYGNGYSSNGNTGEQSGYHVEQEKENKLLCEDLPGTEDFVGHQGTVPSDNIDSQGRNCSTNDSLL
Summary of the method: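 Assay format: CHO-ADRB2 cells, 18-20hr seeding at 37C/5% CO2, then compound plus 1nM isoproterenol agonist mix for 0.5hr RT. Homogeneous time-resolved fluorescence cAMP detection after 1hr, expressed as 665/615 nm ratio.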

[14] = target: Beta-2 adrenergic receptor (Homo sapiens) (UniProt P07550); assay: Adrenergic beta2 receptor (ADRB2) small molecule agonists, cell-based qHTS assay (AID 1963593);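 note: CHO cells stably overexpressing human ADRB2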
Summary of the method: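 CHO cells stably over-expressing ADRB2 were plated overnight at 37C, then dosed with compounds plus a stimulation mix containing 100uM IBMX and 25uM Ro-20-1724 for 0.5hr at room temperature. cAMP was measured by HTRF competition, 1hr.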

[15] = target: D(2) dopamine receptor (Homo sapiens) (UniProt P14416); assay: Dopamine D2 receptor (DRD2) small molecule agonists, cell-based qHTS assay (AID 1963594); note: nearly all actives have a fitted effect of over 35% in size
D(2) dopamine receptor (Homo sapiens), sequence (P14416 whole entry, looked up): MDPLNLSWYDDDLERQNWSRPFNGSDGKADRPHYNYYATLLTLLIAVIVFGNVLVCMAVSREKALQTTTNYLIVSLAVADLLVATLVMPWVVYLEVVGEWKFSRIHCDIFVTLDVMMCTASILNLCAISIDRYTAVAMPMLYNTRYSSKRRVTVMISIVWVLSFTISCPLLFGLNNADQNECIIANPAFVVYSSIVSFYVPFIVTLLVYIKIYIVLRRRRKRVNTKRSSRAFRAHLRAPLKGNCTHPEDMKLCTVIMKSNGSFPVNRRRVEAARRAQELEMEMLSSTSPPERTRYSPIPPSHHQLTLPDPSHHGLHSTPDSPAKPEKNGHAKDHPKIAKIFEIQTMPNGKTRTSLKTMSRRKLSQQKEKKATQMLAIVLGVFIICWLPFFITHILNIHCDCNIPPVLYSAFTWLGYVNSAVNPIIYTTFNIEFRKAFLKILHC
Summary of the method: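 cAMP accumulation in DRD2-HEK293 cells measured by HTRF after 1 h detection; compounds added 10 min before NKH477 (200nM […]) forskolin-analogue stimulation, 30 min at room temperature, with Ro20-1724 present at 0.1 mM final.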

[16] = target: D(2) dopamine receptor (Homo sapiens) (UniProt P14416); assay: Dopamine D2 receptor (DRD2) small molecule antagonists, cell-based qHTS assay (AID 1963595; active = well fitted inhibition curve with a large enough effect in the signal ratio in the repeat runs, with a control signal flat; the % refers to the signal ratio)
Summary of the method: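 HEK293 cells stably expressing DRD2, preincubated with 0.1 mM Ro20-1724 and compounds 10 min, were stimulated with 200 nM NKH477 plus 12 nM quinpirole for 30 min at room temperature; cAMP measured by HTRF (665/620 nm).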

[17] = p53 small molecule agonists, cell-based qHTS assay with human liver microsomes (AID 1963577)
Summary of the method: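 Fluorescence of the beta-lactamase reporter in p53RE-bla cells, detected with LiveBLAzer substrate (2 h, room temperature, dark), served as the read-out after 16 h compound exposure at 37 C with human liver microsomes and NADPH, each 0.5 mg/mL final.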

[18] = p53 small molecule agonists, cell-based qHTS assay with rat liver microsomes (AID 1963578)
Summary of the method: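 Cells carrying a p53 response element–beta-lactamase reporter were plated and rested 5 h, then dosed with compound in DMSO plus rat liver microsomes and NADPH, each at 0.5 mg/mL final. After 16 h at 37 C, LiveBLAzer substrate was added for 2 h.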

[19] = p53 small molecule agonists, cell-based qHTS assay (AID 1963582; active = well fitted activation curve with a large enough effect in the signal ratio in the repeat runs, not every such curve was filed as active; the % refers to the signal ratio)
Summary of the method: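 Measured: fluorescence from cleaved LiveBLAzer substrate. System: p53RE-bla cells, 16 h compound treatment at 37 C, 2 h substrate step at room temperature.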

[20] = target: 5-hydroxytryptamine receptor 2A (Homo sapiens) (UniProt P28223); assay: 5-hydroxytryptamine receptor 2A (HTR2A) small molecule agonists, cell-based qHTS assay (AID 1963587); note: nearly all actives have a fitted effect of over 30% in size
Summary of the method: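 Kinetic calcium-flux fluorescence (2 min, 1 sec intervals) after compound addition in agonist mode. HTR2A-CHO cells were cultured 18 h, then dye-loaded 1 h at 37 C.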

Measured: Potency

c1ccc2sc(SSN3CCOCC3)nc2c1
active: [1] 30.6 µM | [2] 24.3 µM
inactive: [3] | [4] | [5] | [6] | [7] | [8] | [9] | [10] | [11] | [12] | [13] | [14] | [15] | [16]

COc1ccc2cc1Oc1cc3c(cc1OC)CC[N+](C)(C)[C@H]3Cc1ccc(cc1)Oc1c(OC)c(OC)cc3c1[C@@H](C2)[N+](C)(C)CC3
inactive: [1] | [2] | [4] | [17] | [18] | [5] | [6] | [7] | [19] | [8] | [20] | [9] | [10] | [11] | [12] | [13] | [15] | [16]

COc1cccc2c1C(=O)c1c(O)c3c(c(O)c1C2=O)C[C@@](O)(C(C)=O)C[C@@H]3O[C@H]1C[C@H](N)[C@H](O)[C@H](C)O1
inactive: [3] | [4]
active: [1] 6.15 µM and 2.37 µM

CCC(=O)OC
inactive: [1] | [3] | [4] | [17] | [18] | [5] | [6] | [7] | [19] | [8] | [20] | [11] | [12] | [15] | [16]
